According to PubChem BioAssay (Tox21):
Records with an inconclusive call do not appear. The source made the active and inactive calls. The call rests on the fitted dose curve; in most records, active means well fitted curve in the direction sought with a large enough effect in the repeat runs; inconclusive means weak or mixed curves; inactive means no such curve, though single readings can be large; an effect the other way counts as inactive or inconclusive.

Key:
[1] = qHTS RealTime-Glo MT Cell Viability Assay in HEK293 cells - 16 hour (AID 1224872); further: top concentration of the series differs between compounds; nearly all actives have a fitted effect of over 50% in size
Procedure, shortened: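 Cells + reagent dispensed (600 cells/well, HEK293) → 5 h at 37 C/5% CO2 → 23 nL compound in DMSO pinned → 40 h at 37 C → luminescence read at 0, 8, 16, 24, 32, 40 h.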

[2] = qHTS RealTime-Glo MT Cell Viability Assay in HepG2 cells - 8 hour (AID 1224873); further: nearly all actives have a fitted effect of over 55% in size
Procedure, shortened: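 HepG2 cells mixed with RealTime-Glo MT reagents (NanoLuc plus cell-permeant prosubstrate) were seeded at 600 cells/well, incubated 5 h at 37 C/5% CO2, then pinned with compounds in DMSO; nonlytic luminescence tracked viability during 40 h treatment.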

[3] = A CellTox Green Cytotoxicity Assay to monitor cytotoxicity in HEK293 cells - 24 hour (AID 1224875); further: nearly all actives have a fitted effect of over 45% in size; further: potency means the concentration at half of the fitted maximal effect; on activity change: series mostly up to about 77 µM
Procedure, shortened: (§1)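 Fluorescence intensity, read at 0, 8, 16, 24, 32 and 40 h of compound treatment, reflected dye binding to DNA of dead HEK293 cells; compounds (23 nL, DMSO) were added 5 h after plating cells with reagent.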

[4] = A CellTox Green Cytotoxicity Assay to monitor cytotoxicity in HepG2 cells - 16 hour (AID 1224876); further: nearly all actives have a fitted effect of over 45% in size
Procedure, shortened: (§2)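 Using 1536-well format, dye-containing HepG2 suspension was seeded, allowed 5 h at 37 C/5% CO2, dosed by pintool with compounds, positive and negative controls, and imaged for fluorescence across 40 h.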

[5] = qHTS RealTime-Glo MT Cell Viability Assay in HepG2 cells - 32 hour (AID 1224877); further: nearly all actives have a fitted effect of over 55% in size
Procedure, shortened: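 Real-time, nonlytic viability: 600 HepG2 cells/well mixed with NanoLuc enzyme plus prosubstrate; 5 h settle, compound (DMSO) added by pintool; luminescence monitored over 40 h at 37 C.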

[6] = A CellTox Green Cytotoxicity Assay to monitor cytotoxicity in HepG2 cells - 24 hour (AID 1224878); further: nearly all actives have a fitted effect of over 45% in size; further: potency means the concentration at half of the fitted maximal effect
Procedure, shortened: as §2

[7] = A CellTox Green Cytotoxicity Assay to monitor cytotoxicity in HepG2 cells - 40 hour (AID 1224879); further: nearly all actives have a fitted effect of over 40% in size; further: potency means the concentration at half of the fitted maximal effect
Procedure, shortened: as §2

[8] = qHTS RealTime-Glo MT Cell Viability Assay in HEK293 cells - 0 hour (AID 1224880); further: nearly all actives have a fitted effect of over 45% in size; further: potency means the concentration at half of the fitted maximal effect; on activity change, negative = cytotoxicity: top concentration of the series differs between compounds
Procedure, shortened: (§3)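 Viable HEK293 cells reduce a cell-permeant prosubstrate; the product diffuses out and is consumed by NanoLuc in the medium to give light. Compounds went in after a 5 h incubation and plates were read over the treatment course.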

[9] = A CellTox Green Cytotoxicity Assay to monitor cytotoxicity in HEK293 cells - 32 hour (AID 1224881); further: nearly all actives have a fitted effect of over 40% in size; further: potency means the concentration at half of the fitted maximal effect
Procedure, shortened: as §1

[10] = qHTS RealTime-Glo MT Cell Viability Assay in HEK293 cells - 40 hour (AID 1224874); details: RealTime-Glo luminescence; max response: hits give low values; further: nearly all actives have a fitted effect of over 50% in size
Procedure, shortened: as §3
On the % scale 0 is the no-effect control and ±100 the full control effect.

O=C(NS(=O)(=O)/C=C/c1cccs1)c1ccc(F)cc1Br
active: Potency [8] 19.5 µM
inactive: Potency [1] | Potency [2] | Potency [3] | Potency [4] | Potency [5] | Potency [6] | Potency [7] | Potency [9]

Cc1ccc(O)c([C@H](CCN(C(C)C)C(C)C)c2ccccc2)c1
inactive: Potency [1] | Potency [2] | Potency [3] | Potency [4] | Potency [8] | Potency [9]
active: Potency [6] 21.3 µM | Potency [7] 23.9 µM

NCc1ccccc1
inactive: Potency [1] | Potency [2] | max response [10] 2.09% | Potency [3] | Potency [5] | Potency [6] | Potency [7] | Potency [9]

CCCCCCc1ccc(N)cc1
inactive: Potency [1] | Potency [2] | max response [10] 4.72% | Potency [3] | Potency [5] | Potency [9]
active: Potency [6] 49 µM | Potency [7] 49 µM

CC[C@H](C)[C@@H](C(=O)O)n1sc2ccccc2c1=O
inactive: Potency [1] | Potency [2] | max response [10] -0.529% | Potency [3] | Potency [6] | Potency [7] | Potency [8] | Potency [9]

O=C(O)Cc1cc(I)c(Oc2ccc(O)c(I)c2)c(I)c1
inactive: Potency [1] | Potency [2] | max response [10] 4.51% | Potency [3] | Potency [5] | Potency [6] | Potency [7] | Potency [9]

O=[N+]([O-])c1cccc(Cl)c1Cl
inactive: Potency [1] | Potency [2] | max response [10] -16.4% | Potency [4] | Potency [5] | Potency [6] | Potency [7] | Potency [8]

COc1ccc([C@@H]2Sc3ccccc3N(CCN(C)C)C(=O)[C@@H]2OC(C)=O)cc1
inactive: Potency [1] | Potency [2] | Potency [3] | Potency [4] | Potency [5] | Potency [6] | Potency [7] | Potency [8] | Potency [9]

Nc1nc(N)c2nc(CNc3ccc(C(=O)N[C@@H](CCC(=O)O)C(=O)O)cc3)cnc2n1
inactive: Potency [1] | Potency [2] | Potency [3] | Potency [5] | Potency [6] | Potency [7] | Potency [8] | Potency [9]

CCOc1ccc2[nH]cc(C(=O)NCc3ccccc3)c(=O)c2n1
inactive: Potency [1] | max response [10] -23.2% | Potency [3] | Potency [4] | Potency [6] | Potency [7] | Potency [8] | Potency [9]

CCCCCCCCCCCCCCCCCBr
inactive: activity change, negative = cytotoxicity [1] -1.86% [at 15.8 µM] | max response [10] 3.16% | activity change [3] -8.25% [at 15.8 µM, hits give high values] | activity change, negative = cytotoxic [5] 4.28% [at 15.8 µM] | cytotoxicity [6] -11% [at 15.8 µM] | activity change, negative = cytotoxicity [8] -0.712% [at 15.8 µM] | cytotoxicity increase [9] -9.33% [at 15.8 µM]

CCCc1ccccc1
inactive: Potency [1] | max response [10] 0.274% | Potency [3] | Potency [4] | Potency [5] | Potency [6] | Potency [7] | Potency [8] | Potency [9]

C1=Cc2ccccc2C1
inactive: Potency [1] | max response [10] 6.96% | Potency [3] | Potency [4] | Potency [5] | Potency [6] | Potency [7] | Potency [8] | Potency [9]

COc1ccccc1OC(=O)Oc1ccccc1OC
inactive: Potency [1] | max response [10] 1.1% | Potency [3] | Potency [4] | Potency [5] | Potency [6] | Potency [7] | Potency [8] | Potency [9]

CCCCOC(O)CC (centres undefined)
inactive: Potency [1] | max response [10] 3% | Potency [3] | Potency [4] | Potency [6] | Potency [7] | Potency [8] | Potency [9]

CN1CCC(=C2c3ccccc3C=Cc3ccccc32)CC1
inactive: Potency [1] | Potency [2] | Potency [3] | Potency [8] | Potency [9]
active: Potency [7] 26.8 µM

N#Cc1cc2ccccc2c2ccccc12
inactive: Potency [1] | max response [10] -18.9% | Potency [3] | Potency [5] | Potency [6] | Potency [7] | Potency [9]

O=C(O)Cc1sc(-c2ccccc2)nc1-c1ccc(Cl)cc1
inactive: Potency [1] | max response [10] 0.938% | Potency [3] | Potency [4] | Potency [5] | Potency [6] | Potency [7] | Potency [9]

CC(=O)/C(C)=C/C1C(C)=CCCC1(C)C (centres undefined)
inactive: Potency [1] | max response [10] -10.3% | Potency [4] | Potency [5] | Potency [8]
active: Potency [3] 17.4 µM | Potency [9] 17.4 µM

O=C(CC(=O)c1ccccc1)c1ccccc1
inactive: Potency [1] | max response [10] -4.39% | Potency [3] | Potency [4] | Potency [5] | Potency [6] | Potency [7] | Potency [8] | Potency [9]

CN1CCC(=C2c3ccccc3CCc3sccc32)CC1
active: Potency [6] 23.9 µM | Potency [7] 23.9 µM
inactive: Potency [1] | Potency [2] | Potency [3] | Potency [5] | Potency [9]

Cc1ccc(C)o1
inactive: Potency [1] | max response [10] -14.9% | Potency [3] | Potency [4] | Potency [5] | Potency [6] | Potency [7] | Potency [8] | Potency [9]

O=C(O)/C=C/c1cnc[nH]1
inactive: Potency [1] | max response [10] -5.16% | Potency [3] | Potency [5] | Potency [6] | Potency [7] | Potency [8] | Potency [9]

C=C(C)C(=O)OCCOc1ccccc1
inactive: Potency [1] | max response [10] 8.99% | Potency [3] | Potency [4] | Potency [6] | Potency [7] | Potency [8] | Potency [9]

CC(C)(C)c1ccc(OCC2CO2)cc1 (centres undefined)
inactive: Potency [1] | max response [10] -5.37% | Potency [4] | Potency [6] | Potency [7] | Potency [8]
